Assay results published in the supplement of paper PMC9694430.

Tests used:
Assay in all cases: thermal shift delta Tm vs DMSO control; higher = stronger stabilization (binding)
Details in all cases: 12.5 µM; protein concentration 2 µM
LOC_OS01G57100-cb003 = system: LOC_OS01G57100-cb003
Method in brief: (§1)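 Thermal shift values come from differential scanning fluorimetry on purified rice kinase domains made in E. coli, with melting temperatures obtained from Boltzmann fits. Samples of 19.5 μl held 2 μM kinase, 100 mM potassium phosphate pH 7.5, 150 mM NaCl, 10% glycerol, 5 × SYPRO Orange and compound in DMSO, and were heated from 25°C to 95°C at 0.05°C/s. Each shift is a triplicate mean relative to the DMSO-only protein sample.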

LOC_OS01G60330-cb001 = system: LOC_OS01G60330-cb001
Method in brief: as §1

LOC_OS01G60700-cb002 = system: LOC_OS01G60700-cb002
Method in brief: as §1

LOC_OS01G63280-cb003 = system: LOC_OS01G63280-cb003
Method in brief: as §1

LOC_OS01G67340-cb003 = system: LOC_OS01G67340-cb003
Method in brief: as §1

LOC_OS01G70970-cb002 = system: LOC_OS01G70970-cb002
Method in brief: as §1

LOC_OS02G07810-cb001 = system: LOC_OS02G07810-cb001
Method in brief: as §1

LOC_OS02G08530-cb003 = system: LOC_OS02G08530-cb003
Method in brief: as §1

LOC_OS02G14120-cb001 = system: LOC_OS02G14120-cb001
Method in brief: as §1

LOC_OS02G17970-cb001 = system: LOC_OS02G17970-cb001
Method in brief: as §1

LOC_OS02G45750-cb003 = system: LOC_OS02G45750-cb003
Method in brief: as §1

LOC_OS02G54510-cb004 = system: LOC_OS02G54510-cb004
Method in brief: as §1

LOC_OS03G04050-cb001 = system: LOC_OS03G04050-cb001
Method in brief: as §1

LOC_OS03G12390-cb001 = system: LOC_OS03G12390-cb001
Method in brief: as §1

LOC_OS03G27990-cb004 = system: LOC_OS03G27990-cb004
Method in brief: as §1

LOC_OS03G50450-cb001 = system: LOC_OS03G50450-cb001
Method in brief: as §1

LOC_OS03G50810-cb003 = system: LOC_OS03G50810-cb003
Method in brief: as §1

LOC_OS04G35114-cb001 = system: LOC_OS04G35114-cb001
Method in brief: as §1

LOC_OS04G38480-cb003 = system: T1, LOC_OS04G38480-cb003
T1 sequence (whole entry): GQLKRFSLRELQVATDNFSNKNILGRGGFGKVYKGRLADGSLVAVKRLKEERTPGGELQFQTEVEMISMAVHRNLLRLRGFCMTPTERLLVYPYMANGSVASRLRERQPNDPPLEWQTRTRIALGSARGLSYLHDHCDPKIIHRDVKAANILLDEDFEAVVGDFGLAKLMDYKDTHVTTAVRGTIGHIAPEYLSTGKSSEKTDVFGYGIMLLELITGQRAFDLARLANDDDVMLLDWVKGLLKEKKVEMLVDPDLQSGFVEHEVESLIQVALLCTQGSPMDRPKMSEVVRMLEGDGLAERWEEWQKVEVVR
Method in brief: as §1

LOC_OS04G41100-cb001 = system: T2, LOC_OS04G41100-cb001
T2 sequence (whole entry): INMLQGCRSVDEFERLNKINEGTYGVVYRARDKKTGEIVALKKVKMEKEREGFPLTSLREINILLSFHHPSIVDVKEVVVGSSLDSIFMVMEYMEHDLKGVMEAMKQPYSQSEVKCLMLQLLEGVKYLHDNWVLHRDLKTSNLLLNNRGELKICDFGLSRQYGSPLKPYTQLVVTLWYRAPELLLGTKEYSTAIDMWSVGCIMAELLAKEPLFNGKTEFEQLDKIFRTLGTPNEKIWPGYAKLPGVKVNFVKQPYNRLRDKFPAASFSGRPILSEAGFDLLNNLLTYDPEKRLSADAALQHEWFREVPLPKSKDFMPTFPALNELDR
Method in brief: as §1
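Further: purified Escherichia coli-expressed rice kinase domain construct.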

Compound	thermal shift delta Tm (LOC_OS01G57100-cb003) [°C]	thermal shift delta Tm (LOC_OS01G60330-cb001) [°C]	thermal shift delta Tm (LOC_OS01G60700-cb002) [°C]	thermal shift delta Tm (LOC_OS01G63280-cb003) [°C]	thermal shift delta Tm (LOC_OS01G67340-cb003) [°C]	thermal shift delta Tm (LOC_OS01G70970-cb002) [°C]	thermal shift delta Tm (LOC_OS02G07810-cb001) [°C]	thermal shift delta Tm (LOC_OS02G08530-cb003) [°C]	thermal shift delta Tm (LOC_OS02G14120-cb001) [°C]	thermal shift delta Tm (LOC_OS02G17970-cb001) [°C]	thermal shift delta Tm (LOC_OS02G45750-cb003) [°C]	thermal shift delta Tm (LOC_OS02G54510-cb004) [°C]	thermal shift delta Tm (LOC_OS03G04050-cb001) [°C]	thermal shift delta Tm (LOC_OS03G12390-cb001) [°C]	thermal shift delta Tm (LOC_OS03G27990-cb004) [°C]	thermal shift delta Tm (LOC_OS03G50450-cb001) [°C]	thermal shift delta Tm (LOC_OS03G50810-cb003) [°C]	thermal shift delta Tm (LOC_OS04G35114-cb001) [°C]	thermal shift delta Tm (LOC_OS04G38480-cb003) [°C]	thermal shift delta Tm (LOC_OS04G41100-cb001) [°C]
C#Cc1cccc(Nc2ncnc3cc(OCCOC)c(OCCO)cc23)c1	0.15	0.3	0.24	-0.13	-0.22	0.5	1.32	1.16	4.33	-0.01	3.92	0.67	0.26	2.39	0.08	0.13	0.83	6.33	1.21	0.13
O=C1Cc2c([nH]c3ccc(Br)cc23)-c2ccccc2N1 [Kenpaullone]	0.8	2.91	0.89	3.38	1.58	5.88	1.24	1.62	2.5	2.97	6.87	1.11	0.51	5.47	2.21	0.9	2.26	4.7	2.14	2.07
S=C(NCc1ccc2c(c1)OCO2)N1CCN(c2ncnc3c2oc2ccccc23)CC1 [Amuvatinib (MP-470)]	1.62	1.4	1.01	0.5	0.84	0.42	1.04	1.09	0.42	1.14	0.86	-2.11	0.55	0.66	0.56	0.69	0.68	-0.04	0.39	0.47
CS(=O)(=O)CCNCc1ccc(-c2ccc3ncnc(Nc4ccc(OCc5cccc(F)c5)c(Cl)c4)c3c2)o1	0.92	1.06	1.49	0.35	-0.49	0.26	1.15	0.58	-0.53	0.69	-0.27	0.18	0.24	0.39	0.11	0.01	0.17	0.48	0.99	0.27
CC1(C)OC(=O)C=C[C@]2(C)[C@H]3CC[C@@]4(C)[C@H](c5ccoc5)OC(=O)[C@H]5O[C@]54[C@]3(C)C(=O)C[C@@H]12 [Obacunone]	1.14	0.6	0.14	0.26	0.19	0.13	0.27	0.44	0.92	0.03	0.46	-0.19	0.48	0.2	0.14	0.72	0.54	-0.27	1.66	0.27
CS(=O)(=O)c1ccc(-c2cnc(N)c(C(=O)Nc3ccccc3)n2)cc1	0.59	1.29	0.17	0.26	0.52	1.04	0.54	0.71	-0.32	-0.36	4.49	0.26	0.2	0.62	0.7	0.18	0.94	3.32	1.11	0.38
C=CCc1ccc(O)c(-c2ccc(O)c(CC=C)c2)c1 [Honokiol]	2.73	0.73	1.34	1.12	1.09	0.71	1.8	1.59	0.96	1.32	-0.57	0.26	0.72	-0.04	0.52	0.5	0.47	0.36	1.32	0.48
CCNC(=O)Nc1ccc(-c2nc3c(c(N4CCOC[C@@H]4C)n2)CCN(C2COC2)C3)cc1	1.02	0.52	0.42	0.65	0.16	0.23	0.04	0.71	-0.29	-0.11	1.07	0.26	0.61	-0.06	0.78	0.68	0.23	0.56	-0.03	0.46
Cc1nc(Nc2cnn(C3CCNCC3)c2)nc2c1N(C)C(=O)c1cc3ccccc3cc1N2C	0.83	1.06	0.29	0.05	1.06	0.51	0.09	1.07	1.04	-0.03	2.86	-0.12	0.18	1.89	0.13	0.69	0.96	1.48	1.64	0.38
N#Cc1c(Oc2ccc(F)c(NC(=O)Cc3cccc(C(F)(F)F)c3)c2)ccc2nc(NC(=O)C3CC3)sc12	2.29	1.23	1.86	0.73	0.52	0.34	0.79	0.98	0.68	0.88	1.08	0.54	0.5	0.15	0.31	0.4	0.5	0.45	1.92	0.42
C=CC(=O)Nc1cc(Nc2nccc(-c3c[nH]c4ccccc34)n2)c(OC)cc1N(C)CCN(C)C	1.63	0.87	1.61	0.65	0.79	0.59	0.87	5.01	4.93	1.65	1.45	0.35	0.7	5.75	0.52	0.87	1.28	4.03	2.42	0.37
COc1cc(F)c(F)c(Nc2ccc(I)cc2F)c1NS(=O)(=O)C1(C[C@H](O)CO)CC1 [Refametinib (RDEA119, Bay 86-9766)]	0.45	1.69	0.96	0.75	-0.44	0.49	0.84	0.79	1.54	1.26	0.64	0.25	0.61	0.09	0.41	0.71	0.41	0.19	0.79	0.72
